Holding throughout (test): DAPPL (digital affinity profiling via proximity ligation, sequencing); 10 mM Tris-HCl pH 7.5, 50 mM NaCl, 1 mM DTT, 4% glycerol, room temperature, 30 min; GST-TFs on glutathione beads, 16-mer random dsDNA library, 0.1% formaldehyde crosslink after washing; high values mean tight binding
The target in assay [1] is T1, FLI1 (Homo sapiens, UniProt Q01543 1-452).
T1 sequence: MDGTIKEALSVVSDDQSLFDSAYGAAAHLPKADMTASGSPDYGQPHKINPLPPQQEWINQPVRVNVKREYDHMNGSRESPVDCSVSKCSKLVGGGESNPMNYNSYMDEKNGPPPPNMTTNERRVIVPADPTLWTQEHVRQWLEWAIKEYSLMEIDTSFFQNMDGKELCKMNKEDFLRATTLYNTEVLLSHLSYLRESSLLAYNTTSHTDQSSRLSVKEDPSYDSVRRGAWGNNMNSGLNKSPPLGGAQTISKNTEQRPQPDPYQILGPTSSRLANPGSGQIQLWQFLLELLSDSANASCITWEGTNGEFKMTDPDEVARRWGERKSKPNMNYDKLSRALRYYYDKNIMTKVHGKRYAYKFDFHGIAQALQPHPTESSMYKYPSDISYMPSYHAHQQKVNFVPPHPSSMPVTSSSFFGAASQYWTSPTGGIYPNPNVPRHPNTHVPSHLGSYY
To be noted: protein: recombinant; tags: N-terminal GST; dsDNA, one strand shown. The procedure, abridged: (§1)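 Pools of DNA-barcoded human transcription factors, expressed in yeast as GST fusions on glutathione beads and combined with a tag-only sample, were incubated with 200 nmole of a 16-mer random double-stranded DNA library. Incubation took 30 min at room temperature in Tris/NaCl/DTT/glycerol buffer and was followed by washing, 0.1% formaldehyde crosslinking, proximity ligation (BsaI/T4 ligase, 1 h, 37 °C), PCR amplification and sequencing on an Illumina NextSeq500. Binding signal is the ratio of a hexamer's read frequency for a factor to its frequency for the tag-only sample.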

In assay [2] the target is T2, ELK1 (Homo sapiens, UniProt P19419 1-428).
T2 sequence: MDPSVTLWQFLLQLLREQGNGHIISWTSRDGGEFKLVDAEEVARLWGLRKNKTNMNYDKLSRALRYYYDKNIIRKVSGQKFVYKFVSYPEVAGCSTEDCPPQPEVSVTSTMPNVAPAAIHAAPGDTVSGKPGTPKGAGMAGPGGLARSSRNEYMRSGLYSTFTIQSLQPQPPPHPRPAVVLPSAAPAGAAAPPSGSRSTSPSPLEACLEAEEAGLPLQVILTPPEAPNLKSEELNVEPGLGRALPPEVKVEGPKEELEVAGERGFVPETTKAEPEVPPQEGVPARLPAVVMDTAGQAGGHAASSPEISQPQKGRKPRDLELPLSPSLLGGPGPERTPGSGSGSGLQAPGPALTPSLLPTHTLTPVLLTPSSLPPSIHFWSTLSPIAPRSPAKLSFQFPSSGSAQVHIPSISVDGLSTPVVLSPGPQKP
Conditions: protein: recombinant; tags: N-terminal GST; dsDNA, one strand shown. The method, boiled down:
as §1

In assay [3] the target is T3, GABPA (Homo sapiens, UniProt Q06546 1-454).
T3 sequence: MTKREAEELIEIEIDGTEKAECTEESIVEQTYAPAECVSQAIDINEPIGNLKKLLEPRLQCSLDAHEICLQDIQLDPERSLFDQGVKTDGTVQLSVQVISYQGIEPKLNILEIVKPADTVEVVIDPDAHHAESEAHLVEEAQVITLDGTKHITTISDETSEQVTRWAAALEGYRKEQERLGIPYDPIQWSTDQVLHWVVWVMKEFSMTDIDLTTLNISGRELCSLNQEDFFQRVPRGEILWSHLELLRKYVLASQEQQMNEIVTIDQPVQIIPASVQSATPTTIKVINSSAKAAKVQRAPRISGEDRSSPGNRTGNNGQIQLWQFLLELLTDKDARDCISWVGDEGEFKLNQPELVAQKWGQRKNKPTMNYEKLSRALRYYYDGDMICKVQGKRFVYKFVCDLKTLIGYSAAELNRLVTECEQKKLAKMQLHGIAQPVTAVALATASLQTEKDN
Conditions: protein: recombinant; tags: N-terminal GST; dsDNA, one strand shown. The method, boiled down:
as §1

Assay [4] deals with T4, ERG (Homo sapiens, UniProt P11308 1-479).
T4 sequence: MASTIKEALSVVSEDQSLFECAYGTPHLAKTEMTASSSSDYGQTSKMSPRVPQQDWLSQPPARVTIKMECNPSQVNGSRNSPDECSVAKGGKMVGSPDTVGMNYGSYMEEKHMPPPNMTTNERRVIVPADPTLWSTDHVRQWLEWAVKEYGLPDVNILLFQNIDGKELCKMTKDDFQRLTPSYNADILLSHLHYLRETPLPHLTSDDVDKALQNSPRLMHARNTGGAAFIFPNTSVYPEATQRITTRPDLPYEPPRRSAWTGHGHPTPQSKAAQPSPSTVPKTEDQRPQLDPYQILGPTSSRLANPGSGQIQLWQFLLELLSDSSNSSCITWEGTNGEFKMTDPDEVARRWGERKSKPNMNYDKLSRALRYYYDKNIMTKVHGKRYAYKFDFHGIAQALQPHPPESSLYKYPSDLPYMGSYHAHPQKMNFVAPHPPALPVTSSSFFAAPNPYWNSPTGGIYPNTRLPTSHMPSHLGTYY
Conditions: protein: recombinant; tags: N-terminal GST; dsDNA, one strand shown. The method, boiled down:
as §1

Assay [5] has as its target ELF1 (Homo sapiens, UniProt P32519 1-619). To be noted: protein: recombinant; tags: N-terminal GST; dsDNA, one strand shown. The method, boiled down: as §1
The target of assay [6] is T5, EHF (Homo sapiens, UniProt Q9NZC4 1-300).
T5 sequence: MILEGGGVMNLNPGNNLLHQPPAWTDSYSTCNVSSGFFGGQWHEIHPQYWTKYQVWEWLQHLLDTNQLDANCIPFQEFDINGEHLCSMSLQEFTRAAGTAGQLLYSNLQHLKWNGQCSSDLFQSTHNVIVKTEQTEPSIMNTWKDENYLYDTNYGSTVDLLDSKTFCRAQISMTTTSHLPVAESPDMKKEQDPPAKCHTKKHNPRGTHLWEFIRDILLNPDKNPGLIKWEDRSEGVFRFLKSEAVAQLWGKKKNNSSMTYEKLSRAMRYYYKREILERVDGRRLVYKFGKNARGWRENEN
To be noted: protein: recombinant; tags: N-terminal GST; dsDNA, one strand shown. The method, boiled down:
as §1

For assay [7], the target named is SPI1 (Homo sapiens, UniProt P17947 1-270). To be noted: protein: recombinant; tags: N-terminal GST; dsDNA, one strand shown. The method, boiled down: as §1
Assay [8] deals with SPIB (Homo sapiens, UniProt Q01892 1-262). Conditions: protein: recombinant; tags: N-terminal GST; dsDNA, one strand shown. The method, boiled down: as §1
In assay [9] the target is T6, ELK3 (Homo sapiens, UniProt P41970 1-407).
T6 sequence: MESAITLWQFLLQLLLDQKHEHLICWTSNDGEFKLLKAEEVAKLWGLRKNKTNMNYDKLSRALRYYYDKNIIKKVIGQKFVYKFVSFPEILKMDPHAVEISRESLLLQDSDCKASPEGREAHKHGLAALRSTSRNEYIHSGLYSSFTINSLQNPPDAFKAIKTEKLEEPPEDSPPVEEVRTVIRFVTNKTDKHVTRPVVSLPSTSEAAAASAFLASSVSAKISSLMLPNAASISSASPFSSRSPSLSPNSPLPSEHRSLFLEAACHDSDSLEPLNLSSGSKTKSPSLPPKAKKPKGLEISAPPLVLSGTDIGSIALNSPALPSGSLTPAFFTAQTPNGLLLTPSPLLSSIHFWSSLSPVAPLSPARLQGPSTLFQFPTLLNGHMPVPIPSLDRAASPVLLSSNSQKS
To be noted: protein: recombinant; tags: N-terminal GST; dsDNA, one strand shown. The method, boiled down: as §1

For assay [10], the target named is T7, FEV (Homo sapiens, UniProt Q99581 1-238).
T7 sequence: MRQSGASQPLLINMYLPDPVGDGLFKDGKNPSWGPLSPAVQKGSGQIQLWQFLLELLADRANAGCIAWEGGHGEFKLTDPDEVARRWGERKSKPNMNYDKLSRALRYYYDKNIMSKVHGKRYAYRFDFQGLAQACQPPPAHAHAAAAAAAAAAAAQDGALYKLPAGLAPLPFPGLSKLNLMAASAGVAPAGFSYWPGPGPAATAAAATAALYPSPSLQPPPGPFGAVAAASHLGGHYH
Conditions: protein: recombinant; tags: N-terminal GST; dsDNA, one strand shown. The method, boiled down: as §1

The target in assay [11] is ETV5 (Homo sapiens, UniProt P41161 1-510). To be noted: protein: recombinant; tags: N-terminal GST; dsDNA, one strand shown. The procedure, abridged: as §1
Assay [12] concerns the target HSF1 (Homo sapiens, UniProt Q00613 1-529). To be noted: protein: recombinant; tags: N-terminal GST; chain copies: 3; dsDNA, one strand shown. The method, boiled down:
as §1

Assay [13] deals with T8, SPIC (Homo sapiens, UniProt Q8N5J4 1-248).
T8 sequence: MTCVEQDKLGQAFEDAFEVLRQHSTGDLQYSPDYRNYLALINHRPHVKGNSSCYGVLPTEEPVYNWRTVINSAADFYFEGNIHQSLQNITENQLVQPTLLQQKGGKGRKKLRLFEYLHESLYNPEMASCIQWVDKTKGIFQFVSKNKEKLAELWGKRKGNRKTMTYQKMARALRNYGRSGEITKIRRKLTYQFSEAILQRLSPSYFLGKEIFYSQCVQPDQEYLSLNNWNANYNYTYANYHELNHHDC
To be noted: protein: recombinant; tags: N-terminal GST; dsDNA, one strand shown. The procedure, abridged:
as §1

The target in assay [14] is ELF4 (Homo sapiens, UniProt Q99607 1-663). Conditions: protein: recombinant; tags: N-terminal GST; dsDNA, one strand shown. The procedure, abridged:
as §1

Assay [15] addresses T9, ELK4 (Homo sapiens, UniProt P28324-2 1-405).
T9 sequence: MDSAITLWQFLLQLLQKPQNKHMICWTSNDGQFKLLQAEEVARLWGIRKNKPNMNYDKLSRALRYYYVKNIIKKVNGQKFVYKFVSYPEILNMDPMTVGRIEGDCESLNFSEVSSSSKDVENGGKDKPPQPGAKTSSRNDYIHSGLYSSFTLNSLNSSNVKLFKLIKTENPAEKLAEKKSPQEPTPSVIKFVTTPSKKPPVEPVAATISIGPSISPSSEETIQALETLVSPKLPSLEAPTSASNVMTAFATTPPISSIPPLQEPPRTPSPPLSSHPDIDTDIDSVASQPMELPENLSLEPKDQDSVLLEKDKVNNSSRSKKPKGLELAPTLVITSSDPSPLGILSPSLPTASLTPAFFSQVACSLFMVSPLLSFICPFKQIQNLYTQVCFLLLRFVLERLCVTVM
To be noted: protein: recombinant; tags: N-terminal GST; dsDNA, one strand shown. The method, boiled down:
as §1

The target of assay [16] is T10, ETV2 (Homo sapiens, UniProt O00321 1-342).
T10 sequence: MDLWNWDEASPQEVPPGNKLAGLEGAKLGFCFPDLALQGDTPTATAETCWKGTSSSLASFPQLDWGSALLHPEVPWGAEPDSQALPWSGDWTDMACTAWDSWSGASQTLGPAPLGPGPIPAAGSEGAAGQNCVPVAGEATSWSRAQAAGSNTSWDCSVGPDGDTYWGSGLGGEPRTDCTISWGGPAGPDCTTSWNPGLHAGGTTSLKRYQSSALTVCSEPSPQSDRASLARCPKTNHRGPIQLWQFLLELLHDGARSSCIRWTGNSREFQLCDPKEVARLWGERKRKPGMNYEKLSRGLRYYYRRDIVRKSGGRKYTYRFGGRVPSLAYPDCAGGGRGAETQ
To be noted: protein: recombinant; tags: N-terminal GST; dsDNA, one strand shown. The procedure, abridged: as §1

Assay [17] deals with T11, ELF3 (Homo sapiens, UniProt P78545 1-371).
T11 sequence: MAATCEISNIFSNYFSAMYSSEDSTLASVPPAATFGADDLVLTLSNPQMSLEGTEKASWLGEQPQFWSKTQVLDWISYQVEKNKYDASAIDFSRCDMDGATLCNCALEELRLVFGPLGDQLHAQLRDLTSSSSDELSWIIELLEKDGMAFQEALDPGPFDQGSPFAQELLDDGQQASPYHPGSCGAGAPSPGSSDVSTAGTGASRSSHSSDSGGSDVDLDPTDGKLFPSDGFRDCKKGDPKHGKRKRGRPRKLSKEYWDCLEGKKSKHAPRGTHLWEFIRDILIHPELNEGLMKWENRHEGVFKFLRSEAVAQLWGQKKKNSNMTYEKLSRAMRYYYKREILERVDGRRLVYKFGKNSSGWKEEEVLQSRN
Conditions: protein: recombinant; tags: N-terminal GST; dsDNA, one strand shown. The method, boiled down: as §1

Assay [18] addresses ETV1 (Homo sapiens, UniProt P50549 1-477). Conditions: protein: recombinant; tags: N-terminal GST; dsDNA, one strand shown. The method, boiled down: as §1

Chain of HSF1 (Q00613 whole entry): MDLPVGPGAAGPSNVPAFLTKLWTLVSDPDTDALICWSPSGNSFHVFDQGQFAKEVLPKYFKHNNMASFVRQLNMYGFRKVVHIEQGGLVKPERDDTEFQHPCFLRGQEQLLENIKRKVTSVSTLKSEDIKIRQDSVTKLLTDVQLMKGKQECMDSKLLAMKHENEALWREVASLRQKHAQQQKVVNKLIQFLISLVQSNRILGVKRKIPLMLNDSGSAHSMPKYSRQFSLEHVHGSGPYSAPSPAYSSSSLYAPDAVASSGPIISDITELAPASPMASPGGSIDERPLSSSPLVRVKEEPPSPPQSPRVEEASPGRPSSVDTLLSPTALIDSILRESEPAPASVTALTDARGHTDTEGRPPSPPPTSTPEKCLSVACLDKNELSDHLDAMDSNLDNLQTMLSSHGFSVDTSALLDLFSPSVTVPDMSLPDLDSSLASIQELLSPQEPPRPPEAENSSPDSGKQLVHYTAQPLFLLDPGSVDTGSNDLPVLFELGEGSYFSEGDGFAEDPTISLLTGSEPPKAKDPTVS
Chain of SPIB (Q01892 whole entry): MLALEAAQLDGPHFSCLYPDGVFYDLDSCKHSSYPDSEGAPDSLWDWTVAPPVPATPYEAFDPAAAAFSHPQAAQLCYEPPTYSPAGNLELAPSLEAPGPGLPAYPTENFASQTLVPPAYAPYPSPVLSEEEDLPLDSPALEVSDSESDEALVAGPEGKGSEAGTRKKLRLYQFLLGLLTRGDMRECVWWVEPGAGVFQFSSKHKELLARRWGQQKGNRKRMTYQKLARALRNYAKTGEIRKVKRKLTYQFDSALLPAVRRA
Chain of ETV1 (P50549 whole entry): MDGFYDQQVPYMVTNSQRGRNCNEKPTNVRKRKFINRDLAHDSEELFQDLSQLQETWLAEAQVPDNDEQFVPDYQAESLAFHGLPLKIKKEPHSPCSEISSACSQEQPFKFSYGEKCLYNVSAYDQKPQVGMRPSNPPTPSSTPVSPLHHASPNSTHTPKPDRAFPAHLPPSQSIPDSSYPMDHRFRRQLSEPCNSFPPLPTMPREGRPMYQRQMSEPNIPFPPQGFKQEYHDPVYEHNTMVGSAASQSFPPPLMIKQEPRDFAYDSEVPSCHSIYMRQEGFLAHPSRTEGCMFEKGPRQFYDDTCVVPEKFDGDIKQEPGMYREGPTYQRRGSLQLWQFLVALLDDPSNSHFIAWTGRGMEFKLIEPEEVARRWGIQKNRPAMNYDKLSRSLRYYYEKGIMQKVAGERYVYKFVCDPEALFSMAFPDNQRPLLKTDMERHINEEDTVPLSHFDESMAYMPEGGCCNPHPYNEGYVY
Chain of ELF4 (Q99607 whole entry): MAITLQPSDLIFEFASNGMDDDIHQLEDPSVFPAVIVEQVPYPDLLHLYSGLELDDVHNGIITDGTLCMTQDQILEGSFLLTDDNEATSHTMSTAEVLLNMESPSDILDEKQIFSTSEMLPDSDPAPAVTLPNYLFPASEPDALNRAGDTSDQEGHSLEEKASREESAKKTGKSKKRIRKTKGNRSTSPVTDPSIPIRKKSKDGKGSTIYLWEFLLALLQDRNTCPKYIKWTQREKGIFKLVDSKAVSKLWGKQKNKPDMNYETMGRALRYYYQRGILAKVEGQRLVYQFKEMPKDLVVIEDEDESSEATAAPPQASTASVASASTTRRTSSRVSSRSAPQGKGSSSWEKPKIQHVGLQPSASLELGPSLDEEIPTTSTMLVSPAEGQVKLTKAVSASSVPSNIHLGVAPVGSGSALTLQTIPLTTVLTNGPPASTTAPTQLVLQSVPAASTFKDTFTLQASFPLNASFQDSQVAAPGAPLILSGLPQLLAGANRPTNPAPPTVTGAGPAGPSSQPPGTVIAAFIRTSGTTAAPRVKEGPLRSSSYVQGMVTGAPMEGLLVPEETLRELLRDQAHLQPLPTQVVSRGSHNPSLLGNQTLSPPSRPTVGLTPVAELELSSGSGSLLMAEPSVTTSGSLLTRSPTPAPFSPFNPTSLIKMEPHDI
Chain of ETV5 (P41161 whole entry): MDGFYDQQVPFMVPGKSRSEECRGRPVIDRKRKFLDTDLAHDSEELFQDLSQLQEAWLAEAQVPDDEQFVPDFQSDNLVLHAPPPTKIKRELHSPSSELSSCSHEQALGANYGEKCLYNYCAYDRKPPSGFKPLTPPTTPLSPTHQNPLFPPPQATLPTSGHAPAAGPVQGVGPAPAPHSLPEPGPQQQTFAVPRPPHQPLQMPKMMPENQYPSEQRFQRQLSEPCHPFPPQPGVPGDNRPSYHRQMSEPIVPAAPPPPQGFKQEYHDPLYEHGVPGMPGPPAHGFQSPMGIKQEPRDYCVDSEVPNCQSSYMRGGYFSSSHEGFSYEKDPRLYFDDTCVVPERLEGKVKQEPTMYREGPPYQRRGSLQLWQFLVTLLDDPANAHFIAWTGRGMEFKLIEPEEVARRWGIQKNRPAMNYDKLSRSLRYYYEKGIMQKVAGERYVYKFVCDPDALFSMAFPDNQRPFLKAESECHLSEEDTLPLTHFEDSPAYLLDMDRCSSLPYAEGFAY
Chain of ELF1 (P32519 whole entry): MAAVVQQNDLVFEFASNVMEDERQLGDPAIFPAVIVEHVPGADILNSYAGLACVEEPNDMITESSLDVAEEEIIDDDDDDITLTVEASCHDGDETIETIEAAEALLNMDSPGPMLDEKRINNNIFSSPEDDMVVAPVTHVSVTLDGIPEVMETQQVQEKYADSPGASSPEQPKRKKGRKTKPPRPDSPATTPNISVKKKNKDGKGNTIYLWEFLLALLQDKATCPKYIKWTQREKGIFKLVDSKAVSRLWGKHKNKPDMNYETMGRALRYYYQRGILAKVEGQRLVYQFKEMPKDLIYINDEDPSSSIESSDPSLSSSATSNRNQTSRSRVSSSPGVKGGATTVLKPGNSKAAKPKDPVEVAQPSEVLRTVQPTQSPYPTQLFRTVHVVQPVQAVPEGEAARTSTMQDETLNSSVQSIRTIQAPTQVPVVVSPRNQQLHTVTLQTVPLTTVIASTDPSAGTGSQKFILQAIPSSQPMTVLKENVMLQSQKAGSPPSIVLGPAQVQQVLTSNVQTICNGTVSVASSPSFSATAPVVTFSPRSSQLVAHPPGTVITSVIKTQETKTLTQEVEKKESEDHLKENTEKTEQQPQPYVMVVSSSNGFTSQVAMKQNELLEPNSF

On to GAAACT, for which the binding signal in assay [1] was 1.22 fold enrichment (6-mer frequency, TF over GST control); in assay [2] it was 1.21 fold enrichment (6-mer frequency, TF over GST control); in assay [3], 1.14 fold enrichment (6-mer frequency, TF over GST control); in [4] it was 1.11 fold enrichment (6-mer frequency, TF over GST control); in [5], 1.18 fold enrichment (6-mer frequency, TF over GST control); in [6], 1.19 fold enrichment (6-mer frequency, TF over GST control). Moreover, the binding signal in assay [7] is 1.2 fold enrichment (6-mer frequency, TF over GST control); in [8] it was 1.14 fold enrichment (6-mer frequency, TF over GST control); in [9] it was 1.22 fold enrichment (6-mer frequency, TF over GST control); in [10], 1.29 fold enrichment (6-mer frequency, TF over GST control); in assay [11] it was 1.28 fold enrichment (6-mer frequency, TF over GST control); in assay [12], 1.32 fold enrichment (6-mer frequency, TF over GST control). Besides, the binding signal in [13] was 1.25 fold enrichment (6-mer frequency, TF over GST control); in [14] it was 1.24 fold enrichment (6-mer frequency, TF over GST control); in assay [15] it was 1.14 fold enrichment (6-mer frequency, TF over GST control); in assay [16], 1.12 fold enrichment (6-mer frequency, TF over GST control); in [17] it was 1.19 fold enrichment (6-mer frequency, TF over GST control); in assay [18], 1.27 fold enrichment (6-mer frequency, TF over GST control).

Values taken from PMC7862700, “An all-to-all approach to the identification of sequence-specific readers for epigenetic DNA modifications on cytosine”.
